The text below walks through data of PubChem BioAssay (EPA / NIEHS).

Read-out in test [1]: serum amyloid A (SAA), SAA1 (gene 6288)
The test is described as follows: BSK_CASM3C_SAA: BioMAP Diversity Plus: CASM3C Assay for serum amyloid A (SAA) Biomarker Activity (AID 2283049).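 Also: SAA protein level quantified by ELISA.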 The note with it: primary human coronary artery smooth muscle cells; actives raise or lower the signal.

The nature of test [2]: BSK_CASM3C_SRB: Viability Assessment in the BioMAP Diversity Plus: CASM3C Assay (AID 2283050).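 Also: cells exposed to compound for 24 h.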 The note with it: primary human coronary artery smooth muscle cells.
Read-out in test [3]: Thrombomodulin, THBD (gene 7056)
The test is described as follows: BSK_CASM3C_Thrombomodulin: BioMAP Diversity Plus: CASM3C Assay for Thrombomodulin Biomarker Activity (AID 2283051).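 Also: thrombomodulin protein level measured by ELISA 24 h after dosing.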 The following applies: primary human coronary artery smooth muscle cells; actives raise or lower the signal.

Read-out in test [4]: Tissue Factor, F3 (gene 2152)
The test is described as follows: BSK_CASM3C_TissueFactor: BioMAP Diversity Plus: CASM3C Assay for Tissue Factor Biomarker Activity (AID 2283052).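 Also: cell surface tissue factor protein level read by ELISA.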 The note with it: primary human coronary artery smooth muscle cells; actives raise or lower the signal.

Read-out in test [5]: Interferon-gamma inducible Protein 10 (IP10), CXCL10 (gene 3627)
The test is described as follows: BSK_hDFCGF_IP10: BioMAP Diversity Plus: hDFCGF Assay for Interferon-gamma inducible Protein 10 (IP10) Biomarker Activity (AID 2283053). The note with it: primary human foreskin fibroblasts; actives raise or lower the signal. The gist of the method: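 Chemical-treated human skin fibroblasts (primary) were sampled at 24 h for IP-10 by ELISA. Both increases and decreases relative to DMSO were scored.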

Read-out in test [6]: Urokinase-type plasminogen activator receptor (uPAR), PLAUR (gene 5329)
In words: BSK_CASM3C_uPAR: BioMAP Diversity Plus: CASM3C Assay for Urokinase-type plasminogen activator receptor (uPAR) Biomarker Activity (AID 2283054).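 Also: cell-surface uPAR protein level quantified by ELISA.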 The following applies: primary human coronary artery smooth muscle cells; actives raise or lower the signal.

Read-out in test [7]: Vascular cell adhesion molecule 1 (VCAM1), VCAM1 (gene 7412)
The test is described as follows: BSK_CASM3C_VCAM1: BioMAP Diversity Plus: CASM3C Assay for Vascular cell adhesion molecule 1 (VCAM1) Biomarker Activity (AID 2283055).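 Also: VCAM-1 protein level quantified by ELISA on the cells.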 The note with it: primary human coronary artery smooth muscle cells; actives raise or lower the signal.

Read-out in test [8]: Collagen III, COL3A1 (gene 1281)
The test is described as follows: BSK_hDFCGF_CollagenIII: BioMAP Diversity Plus: hDFCGF Assay for Collagen III Biomarker Activity (AID 2283056). The following applies: primary human foreskin fibroblasts; actives raise or lower the signal. In outline: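 Cells: human foreskin fibroblasts, primary. Dosing followed by 24 h incubation, then ELISA for collagen III. Both increases and decreases scored relative to DMSO.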

Read-out in test [9]: Interleukin-8 (IL8), CXCL8 (gene 3576)
In words: BSK_hDFCGF_IL8: BioMAP Diversity Plus: hDFCGF Assay for Interleukin-8 (IL8) Biomarker Activity (AID 2283058). The following applies: primary human foreskin fibroblasts; actives raise or lower the signal. The gist of the method:
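IL-8 levels from compound-treated primary human fibroblasts were read by ELISA at 24 h, with DMSO serving as baseline for bidirectional fitting.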

Test [10] in a line: BSK_hDFCGF_Proliferation: Cell Proliferation Assessment in the BioMAP Diversity Plus: hDFCGF Assay (AID 2283059).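 Also: curves fitted for both rise and fall of signal versus DMSO baseline.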 The note with it: primary human foreskin fibroblasts. In outline: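 This proliferation readout used SRB total-protein staining of human foreskin fibroblasts […], normalized to DMSO with bidirectional curve fitting.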
Read-out in test [11]: Macrophage colony-stimulating factor (MCSF), CSF1 (gene 1435)
In words: BSK_hDFCGF_MCSF: BioMAP Diversity Plus: hDFCGF Assay for Macrophage colony-stimulating factor (MCSF) Biomarker Activity (AID 2283060). The note with it: primary human foreskin fibroblasts; actives raise or lower the signal. In outline: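 M-CSF levels, determined by ELISA, are taken at 24 h after dosing human skin fibroblasts. Responses in either direction are fitted with DMSO serving as the baseline.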

Test [12] can be described thus: BSK_hDFCGF_SRB: Viability Assessment in the BioMAP Diversity Plus: hDFCGF Assay (AID 2283061).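 Also: cells exposed to compound for 24 h before the read.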 The note with it: primary human foreskin fibroblasts. In outline: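 Cells were dosed with test chemical, cultured 24 h, fixed with 10% TCA, then stained with 0.1% SRB and read at 560 nm. The fibroblasts were human foreskin primary cells, and DMSO served as baseline.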
Read-out in test [13]: TIMP metallopeptidase inhibitor 1 (TIMP1), TIMP1 (gene 7076)
The test is described as follows: BSK_hDFCGF_TIMP1: BioMAP Diversity Plus: hDFCGF Assay for TIMP metallopeptidase inhibitor 1 (TIMP1) Biomarker Activity (AID 2283062). The following applies: primary human foreskin fibroblasts; actives raise or lower the signal. In outline: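 Fibroblasts from human foreskin are treated with test chemical and harvested at 24 h. TIMP-1 is quantified by ELISA, and gain or loss of signal is scored against DMSO.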

Read-out in test [14]: Monokine induced gamma interferon (MIG), CXCL9 (gene 4283)
In words: BSK_hDFCGF_MIG: BioMAP Diversity Plus: hDFCGF Assay for Monokine induced gamma interferon (MIG) Biomarker Activity (AID 2283063). The following applies: primary human foreskin fibroblasts; actives raise or lower the signal. In outline: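 MIG signal, determined by ELISA, reflects 24 h chemical exposure of human skin primary fibroblasts. DMSO serves as negative control and baseline.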

Read-out in test [15]: Matrix Metallopeptidase 1 (MMP1), MMP1 (gene 4312)
In words: BSK_hDFCGF_MMP1: BioMAP Diversity Plus: hDFCGF Assay for Matrix Metallopeptidase 1 (MMP1) Biomarker Activity (AID 2283064). The following applies: primary human foreskin fibroblasts; actives raise or lower the signal. In outline: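 ELISA read-out of MMP1 from human foreskin fibroblasts (primary skin cells), 24 h post-dose. Gain or loss of signal was fitted bidirectionally versus DMSO negative control; cytotoxicity was checked by SRB in parallel cultures.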

Read-out in test [16]: Vascular cell adhesion molecule 1 (VCAM1), VCAM1 (gene 7412)
The test is described as follows: BSK_hDFCGF_VCAM1: BioMAP Diversity Plus: hDFCGF Assay for Vascular cell adhesion molecule 1 (VCAM1) Biomarker Activity (AID 2283065). The following applies: primary human foreskin fibroblasts; actives raise or lower the signal. The gist of the method: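 Cells are dosed, cultured for 24 h, then VCAM-1 is quantified by ELISA; signal increases and decreases are both fitted relative to DMSO.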

Read-out in test [17]: Plasminogen activator inhibitor-1 (PAI1), SERPINE1 (gene 5054)
The test is described as follows: BSK_hDFCGF_PAI1: BioMAP Diversity Plus: hDFCGF Assay for Plasminogen activator inhibitor-1 (PAI1) Biomarker Activity (AID 2283066). The following applies: primary human foreskin fibroblasts; actives raise or lower the signal. The gist of the method:
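Human skin fibroblast cultures receive chemical for 24 h before PAI-1 is measured by ELISA; signal changes are fitted bidirectionally against DMSO-treated wells.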

Read-out in test [18]: Intercellular Adhesion Molecule 1 (ICAM1), ICAM1 (gene 3383)
The test is described as follows: BSK_KF3CT_ICAM1: BioMAP Diversity Plus: KF3CT Assay for Intercellular Adhesion Molecule 1 (ICAM1) Biomarker Activity (AID 2283067). The note with it: primary human keratinocytes with fibroblasts; actives raise or lower the signal. The gist of the method:
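Dose the keratinocyte/fibroblast co-culture, wait 24 h, measure ICAM-1 by ELISA, then fit increases or decreases against DMSO. Cytotoxicity is checked in parallel cultures by SRB total-protein staining.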

Read-out in test [19]: Interferon-gamma inducible Protein 10 (IP10), CXCL10 (gene 3627)
The test is described as follows: BSK_KF3CT_IP10: BioMAP Diversity Plus: KF3CT Assay for Interferon-gamma inducible Protein 10 (IP10) Biomarker Activity (AID 2283068). The note with it: primary human keratinocytes with fibroblasts; actives raise or lower the signal. In outline: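 Signal is secreted/surface IP-10 by ELISA in a human primary skin co-culture of keratinocytes and foreskin fibroblasts, taken 24 h post-dosing; DMSO served as negative control.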

Some structures have more than one record in an assay (separate samples or runs), and their calls can disagree. Activity calls are given as the source filed them. The calls were made as follows: active = hit-call score of the fitted dose curve at least 0.9, where 1 is the maximum; inactive = score below 0.9.

For `OB(O)O`, the outcome in test [1], in test [2], in [3], in [4], in test [5] and in [6] was inactive. Moreover, the result in test [7], in [8], in test [9], in test [10], in test [11] and in [12] was inactive. The result in test [13], in test [14], in test [15], in [16], in test [17] and in [18] was inactive. Besides, the outcome in test [19] was inactive.

In general, AC50 refers to the concentration giving half of the maximal activity seen. Take `C#CCOC(=O)[C@@H](C)Oc1ccc(Oc2ncc(Cl)cc2F)cc1`: the result in test [1], in test [2], in [3], in [4], in [5] and in test [6] was inactive. For the same compound, the outcome in test [7], in [8], in [9], in test [11], in test [12] and in test [13] was inactive. In addition, the result in test [15], in test [16], in test [17], in test [18] and in test [19] was inactive. Besides, in [10], the AC50 was 14.9 µM (active).

As for `CCOC(=O)NCCOc1ccc(Oc2ccccc2)cc1`, the outcome in [1], in test [2], in test [3], in test [4], in test [5] and in [6] was inactive. In addition, the result in test [7], in test [9], in test [12], in test [13], in test [15] and in test [16] was inactive. Further, the outcome in test [17], in [18] and in test [19] was inactive. The AC50 in test [8] was 12.6 µM (active); in test [10], 24.7 µM (active); in [11], 23.1 µM (active).

For the compound `CCCN(CCC)C(=O)SCC`, the outcome in [1], in [2], in [3], in [4], in test [5] and in [6] was inactive. Also, the result in test [7], in test [8], in test [9], in [10], in test [11] and in [12] was inactive. Further, the result in test [13], in test [14], in test [15], in test [16], in test [17] and in test [18] was inactive. In test [19], the outcome was inactive. Also, the AC50 in [19] was 36.1 µM (active).

Take `c1ccc(Nc2ccccc2)cc1`: the result in test [1], in test [2], in test [3], in test [4], in test [5] and in [6] was inactive. In addition, the outcome in test [7], in [8], in test [9], in test [10], in test [11] and in test [12] was inactive. In addition, the outcome in [13], in test [15], in [16], in test [17], in test [18] and in test [19] was inactive.

In the case of `O=C(c1ccccc1)C1CCCCC1`, the result in test [1], in [2], in test [3], in test [4], in [5] and in test [6] was inactive. The outcome in [7], in test [8], in test [9], in [10], in test [11] and in [12] was inactive. Moreover, the outcome in test [13], in test [15], in test [16], in [17], in test [18] and in test [19] was inactive.
